Source: PubChem
HGIII-sPLA2 inh: Blocks human group III sPLA2 activity | QFRET BODIPY PC-A2 liposome hydrolysis, fluorescence | 370,000 compounds, 0.56% hits | inhibition, % at 12.2 µM | Q9NZ20;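 active = inhibition above mean plus 3 SD of compounds lying within the high and low control bounds, cut at about 19% in these data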;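 note: 0% = median of test compound wells and 100% = no enzyme DMSO wells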
Rtt109 Vps75: inhibitors of Candida albicans Rtt109/Vps75 histone acetyltransferase; purified Rtt109/Vps75, ThioGlo CoA-SH fluorescence, 4 h; inhibition, % at 34.9 µM; Q5AAJ8; AID 540336; 330,000 compounds, 0.16% hits;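 active = inhibition of at least 50% in every replicate; inconclusive = best replicate reaches 50% inhibition but some replicates fall short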
Myeloid diff MLP: promotes myeloid progenitor differentiation | ER-HoxA9 myeloid progenitors, lysozyme-GFP differentiation, flow cytometry | calls only at 10 µM | 360,000 compounds, 1% hits | AID 624256;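 active = normalized GFP-positive differentiation at or above the plate's own cutoff, the solvent-only control mean plus 3 SD; inconclusive = no clear call, values can overlap the other calls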;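 note: cells exposed to compound for four days before flow analysis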
ABHD5-PLIN5 inh: ABHD5-PLIN5 protein interaction inhibition | Q00G26+Q8WTS1 | Split G. princeps luciferase complementation, luminescence, 4 h | inhibition, % at 4 µM | 360,000 compounds, 0.78% hits | AID 602281;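 active = inhibition above the mean inhibition across every tested compound plus 3 SD, cut at about 22% in these data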;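 note: 0% = DMSO only wells and the 100% control is not disclosed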
Target sequence (Q00G26 whole entry, looked up): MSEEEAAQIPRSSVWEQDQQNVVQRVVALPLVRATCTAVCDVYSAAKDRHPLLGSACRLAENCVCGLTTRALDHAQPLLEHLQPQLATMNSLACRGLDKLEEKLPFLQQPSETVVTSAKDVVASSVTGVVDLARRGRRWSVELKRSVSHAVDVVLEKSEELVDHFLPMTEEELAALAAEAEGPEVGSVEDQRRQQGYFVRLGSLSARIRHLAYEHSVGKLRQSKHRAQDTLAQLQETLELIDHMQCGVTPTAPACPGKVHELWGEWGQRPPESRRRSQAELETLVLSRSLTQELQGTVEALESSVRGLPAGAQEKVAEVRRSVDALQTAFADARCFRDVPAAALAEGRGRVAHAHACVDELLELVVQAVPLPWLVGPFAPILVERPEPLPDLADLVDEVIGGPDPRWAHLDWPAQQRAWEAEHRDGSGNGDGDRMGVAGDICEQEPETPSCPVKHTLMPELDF
Target sequence (Q8WTS1 whole entry, looked up): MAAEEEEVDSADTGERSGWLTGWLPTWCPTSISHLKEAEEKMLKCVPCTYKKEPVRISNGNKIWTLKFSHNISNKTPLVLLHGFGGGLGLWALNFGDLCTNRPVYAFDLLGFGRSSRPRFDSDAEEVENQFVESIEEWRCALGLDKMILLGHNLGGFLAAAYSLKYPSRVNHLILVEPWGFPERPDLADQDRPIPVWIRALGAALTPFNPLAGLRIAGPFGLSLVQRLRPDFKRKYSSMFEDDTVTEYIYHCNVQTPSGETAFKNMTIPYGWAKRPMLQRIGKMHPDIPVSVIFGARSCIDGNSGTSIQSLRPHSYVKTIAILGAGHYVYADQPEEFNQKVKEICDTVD
DAGLB inhibitor: diacylglycerol lipase beta (human) inhibition. Q8NCG7. inhibition, % at 5.17 µM. HEK293T DAGLB membrane lysate, EnzChek fluorogenic substrate. 340,000 compounds, 0.059% hits. AID 504411; in the data active = inhibition above about 34%;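 note: 0% = enzyme with vehicle and 100% = wells lacking enzyme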
H9c2 protect: protects H9c2 cardiomyocytes from peroxide injury | H2O2 injury protection, ATPLite, 2 h | protection from H2O2 cell death, % at 20 µM | 360,000 compounds, 0.63% hits | AID 588492;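 active = compounds giving at least 50% protection of heart cells from peroxide-induced death in the single-dose screen, raw or plate-pattern-corrected value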;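 note: 0% = DMSO wells with peroxide and 100% = DMSO wells without peroxide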
Active calls of the source: *; i = inactive; ? = inconclusive; nt = no result given; + = active, no number. In the library only some 2.9% were active in any assay of this set; here they are far more common.

SMILES	HGIII-sPLA2 inh	Rtt109 Vps75	Myeloid diff MLP	ABHD5-PLIN5 inh	DAGLB inhibitor	H9c2 protect
CCCc1ccc(O)c(N=Cc2cc(Br)cc(OCC)c2O)c1	-5	12	i	-1	9	71*
O=[N+]([O-])c1cccc(Nc2c([N+](=O)[O-])ccc3nonc23)c1	4	6	+	3	8	-12
CC1CC(=O)Nc2ccccc2N1C(=O)CSc1ccc2ccccc2n1 (centres undefined)	9	3	i	4	-1	-2
CCOC(=O)c1cc([N+](=O)[O-])sc1NC(=O)c1ccc(S(=O)(=O)N2CC3(C)CC2CC(C)(C)C3)cc1 (centres undefined)	17	-17	+	0	1	-14
Cc1[nH]c2ccccc2c1/C=N/NC(=O)c1cc(-c2ccccc2)n[nH]1	-12	-4	i	2	nt	55*
COc1ccc(C(=O)/C=C/C(=O)N(CC(=O)NC2CCCCC2)CC2CCCO2)c(O)c1 (centres undefined)	-34	5	i	66*	0	-28
Cc1ccc2c(c1)NC(=O)C(CC(=O)NCCCN1CCN(c3cc(Cl)ccc3C)CC1)O2 (centres undefined)	-18	5	+	15	-1	5
CCOC(=O)C1=C(C)NC(=O)NC1c1ccc(N2CCC(c3ccccc3)=N2)cc1 (centres undefined)	-3	-6	+	-1	1	-4
Nc1cc2c(cc1Br)[nH]c(=O)c1ccccc12	11	0	i	-1	3	17
Cc1ccc(C(=O)NC2CCCCN(Cc3cccc(F)c3)C2=O)cc1 (centres undefined)	3	nt	nt	nt	nt	nt
Cn1c(=O)n(Cc2ccccc2)c(=O)c2c1nc1n2CCN1Cc1ccco1	4	4	i	2	2	4
COc1cc(NC(=O)CSc2ccc(-c3ccccn3)nn2)cc(OC)c1	-19	-21	i	8	-1	70*
Cc1ccc(-c2n[nH]c(=O)c3ccccc23)cc1S(=O)(=O)NC(C)(C)C	1	-4	i	6	0	64*
Cc1onc(-c2c(F)cccc2Cl)c1C(=O)Nc1cccc(Cn2cccn2)c1	-11	0	i	0	0	0
O=C(N/N=C1\CCSc2ccc(F)cc21)c1cccnc1	7	-5	i	2	0	27
COc1ccc2nc(NC(=O)C3COc4ccccc4O3)sc2c1 (centres undefined)	-1	12	i	-4	1	-4
O=C1S/C(=C\c2ccc(N3CCOCC3)o2)C(=O)N1Cc1c(F)cccc1Cl	-7	6	i	17	-5	-6
CC(OC(=O)Cc1n[nH]c(=O)c2ccccc12)C(=O)Nc1ccc(F)cc1Cl (centres undefined)	8	0	i	-2	-1	69*
O=C(Cn1nc(-c2ccccc2)c2ccccc2c1=O)Nc1ccc(F)cc1	6	1	i	8	-1	1
CCOc1ccc(CC(=O)Nc2c(C(N)=O)oc3ccc(Br)cc23)cc1OCC	6	0	i	-2	1	78*
Cc1c(C(=O)N2CCN(c3ccc(F)cc3)CC2)sc2ncnc(N3CCN(c4ccccn4)CC3)c12	-1	-11	i	15	1	26
CC(=O)Nc1cc(-c2cccc(C)c2)cn2c(-c3ccc(S(C)(=O)=O)cc3)cnc12	-1	nt	i	0	nt	34
COCCn1c(SCC(=O)c2c(N)n(C3CC3)c(=O)[nH]c2=O)nc2ccccc21	15	4	i	-2	2	-8
O=C1NC[C@H](c2ccccc2)OC(=O)[C@@H](Cc2ccc(F)cc2)CC/C=C/C[C@H]1CC(=O)N(CCO)Cc1ccccc1	-45	9	?	1	-4	86*
COC(=O)c1c(C)[nH]c(C)c1C(=O)c1ccccc1Cc1ccccc1	-4	1	+	-4	-1	0
SMILES	HGIII-sPLA2 inh	Rtt109 Vps75	Myeloid diff MLP	ABHD5-PLIN5 inh	DAGLB inhibitor	H9c2 protect
Cc1c2n(c3ccccc13)CC/C2=N\O	10	-3	i	-5	2	4
O=C(OCCN1CCCCC1)c1c[nH]c2ccccc12	-7	4	i	-1	0	2
O=C1N=C(N2CCOCC2)S/C1=C/c1cccs1	10	24	+	12	1	-3
Cc1cccc(NC(=O)c2cc3ccccc3oc2=O)c1	-2	-3	i	-2	-2	-14
O=C(COC(=O)Cc1ccc(F)cc1)NC1CCCC1	3	-4	i	2	-2	5
Cc1cc(C)nc(NC(=S)Nc2cccc(Cl)c2Cl)c1	0	-6	+	-4	-4	-14
CCOC(=O)Cc1c(C)nc2c(-c3ccc(Cl)cc3)c[nH]n2c1=O	-11	5	i	4	14	52*
O=C1NCC(COCC2CC=CCC2)O1 (centres undefined)	-1	-1	i	2	-1	-2
CCOC(=O)C1=C(Cc2ccc(Cl)cc2)C(=O)c2ccccc2C1=O	nt	1	i	42*	5	-19
Nc1cccn2c(-c3ccc(Cl)c(Cl)c3)cnc12	-5	-1	+	3	2	-20
CCOC(=O)Cc1nnc(Nc2cc(C)ccc2C)c2ccccc12	-42	nt	i	-9	-1	1
CCOC(=O)N1CCN(S(=O)(=O)c2ccc(C(=O)NNc3nc4cc(C)cc(C)c4s3)cc2)CC1	nt	10	i	5	5	56*
CCOc1cccc(C2C(C#N)=C(N)Oc3cc(C)[nH]c(=O)c32)c1OCC (centres undefined)	8	0	i	-1	2	-20
Cc1cccc(-n2c(SCC(=O)Nc3ncc(Cl)cc3Cl)nc3ccccc32)c1	-21	-1	+	-1	-6	-6
Cc1ccc(Cl)cc1N1CCN(S(=O)(=O)c2c(C)[nH]c(=O)[nH]c2=O)CC1	-14	-6	i	6	6	1
O=C(c1cnn2c(C(F)(F)F)cc(-c3ccccc3)nc12)N1CCCc2ccccc21	0	4	i	-4	-1	0
O=C(NCc1ccccc1)C1=C[C@H](c2ccc(Br)cc2)C[C@H](OCCCCO)O1	-1	0	i	2	2	0
Cc1nonc1OCCCNc1ccc([N+](=O)[O-])cc1Cl	1	-5	+	0	-6	-5
COc1ccc(-n2nnnc2C(c2ccccc2OC(F)(F)F)N2CCN(C/C=C/c3ccccc3)CC2)cc1 (centres undefined)	-3	nt	+	8	nt	-7
CCN(CC)CCCNc1cc(C(F)(F)F)c(C#N)c2nc3ccccc3n12	8	0	i	3	-1	7
COC(=O)c1ccc(C2c3c(oc4ccc(F)cc4c3=O)C(=O)N2CCO)cc1 (centres undefined)	-12	1	i	-2	-1	4
Cc1cccc(NC(=O)c2nc[nH]c2C(=O)NCc2ccccc2)c1	-20	-12	i	-9	-3	2
COc1ccc(NS(=O)(=O)c2cc3c(cc2C)NC(=O)CO3)c(OC)c1	3	-3	i	9	4	2
